Laboratory results published in PubChem BioAssay.
Values without a mark were called inactive.

test system: not listed separately; assay: MM1S myeloma cell viability, profiling panel, resazurin fluorescence, basal, 24 h, PK04 Diversity Set (AID 1174); details: higher = more signal, called active from +8 up or from −8 down;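 further: MM1S multiple myeloma cell line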
Further: test concentration not given here.

Row | SMILES | z-score
1 | [N-]=[N+]=NCc1ccccc1C[C@@]1(C(=O)N2CCOCC2)N=C(c2ccc(OCCCO)cc2)O[C@@H]1c1ccccc1 | -4.83
2 | COC(=O)C(CC#Cc1ccc2c(c1)[C@]1(C(=O)N2)[C@H](C(=O)N2CCN(c3ncccn3)CC2)[C@H]2C(=O)O[C@H](c3ccccc3)[C@H](c3ccccc3)N2[C@@H]1c1ccc(OCCO)cc1)C(=O)OC | -1.45
3 | [N-]=[N+]=Nc1ccccc1[C@@H]1OC(c2ccc(OCCCO)cc2)=N[C@]1(Cc1ccccc1)C(=O)NCC(O)CO (some centres not stated) | -0.53
4 | CCCC[C@@H]1C[C@H]1[C@@H](NC(=O)c1cccs1)c1ccc(C(F)(F)F)cc1 | -0.6
5 | COC(=O)[C@@]1(Cc2ccc(OC)cc2)[C@H]2c3cc(C(=O)N(C)C)n(CCO)c3C[C@H]2CN1C(=O)c1ccccc1 | -1.23
6 | CCOC(=O)C[C@H]1[C@H](OC(=O)Cc2ccc3c(c2)OCO3)[C@@H](NC(=O)CC(C)C)c2cc(OCCCO)ccc2N1C(=O)Cc1ccc(OC)cc1 | -0.0151
7 | O=C1NC(=O)C2C1C=CC(C(O)c1ccco1)N2Nc1ccccn1 (configuration not stated) | -1.68

biological target: Dihydroorotate dehydrogenase (quinone), mitochondrial (Plasmodium falciparum (isolate 3D7)) (UniProt Q08210); assay: PfDHODH enzyme inhibitors, primary screen, biochemical, C-terminal His tag, absorbance 600 nm (AID 1175); details: DCIP absorbance 600 nm, higher = more signal, called active from +8 up or from −8 down;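 further: recombinant parasite enzyme with a five histidine tag at its C terminus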
Sequence (Q08210 whole entry, looked up): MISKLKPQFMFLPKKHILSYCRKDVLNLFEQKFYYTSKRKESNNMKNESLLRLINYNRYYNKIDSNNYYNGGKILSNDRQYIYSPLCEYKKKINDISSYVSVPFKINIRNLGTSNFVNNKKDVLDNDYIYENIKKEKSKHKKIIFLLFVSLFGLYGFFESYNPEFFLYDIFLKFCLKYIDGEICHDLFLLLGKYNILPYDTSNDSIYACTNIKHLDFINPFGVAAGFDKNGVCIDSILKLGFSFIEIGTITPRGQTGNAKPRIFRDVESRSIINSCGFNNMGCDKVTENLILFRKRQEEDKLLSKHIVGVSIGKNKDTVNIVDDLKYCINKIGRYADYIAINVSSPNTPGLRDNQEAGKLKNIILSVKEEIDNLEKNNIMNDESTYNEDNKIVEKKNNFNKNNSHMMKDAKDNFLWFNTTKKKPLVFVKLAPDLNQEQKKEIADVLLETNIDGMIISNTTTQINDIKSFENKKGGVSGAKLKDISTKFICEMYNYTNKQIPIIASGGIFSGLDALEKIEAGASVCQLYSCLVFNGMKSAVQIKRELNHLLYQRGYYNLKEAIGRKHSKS

Row | SMILES | composite z-score
8 | O=C1OCCC=C[C@H]2OC34C=CCN(Cn5nnc6ccccc65)C(=O)[C@H]3N(CCCCCCO)C(=O)[C@@H]4C12 (some centres not stated) | -0.272
9 | O=C1C[C@@](C(=O)NCCN2CCOCC2)(c2ccc([N+](=O)[O-])cc2)[C@@H](c2ccc(CO)cc2I)N1C1CCCCC1 | 0.362
10 | NC(=O)N1C(=O)C2C(C1=O)C1C=C(CCCO)C2C(c2cccs2)N1Cc1cccc(OC(F)(F)F)c1 (configuration not stated) | -0.376
11 | C=C(/C(=C/C[C@H](OC(C)=O)c1ccccc1OCCO)c1cc(C(=O)OC)ccc1OC)C(C)C | -1.96
12 | CCCC[C@@H](O)C1=C(COc2ccccc2)C[C@H]2C(=O)N(C)C(=O)[C@H]2[C@H]1CO | -1.85
13 | O=C1NC(=O)C2C1C=CC(C(O)c1cccc3ccccc13)N2Nc1ccc(Cl)cc1Cl (configuration not stated) | 0.847
14 | COc1ccc(-c2cc3c(c(CCc4ccccc4)n2)[Si](C(C)C)(C(C)C)OC3)cn1 | -0.319
15 | COC(=O)[C@@]1(Cc2ccc(F)cc2)[C@H]2c3cc(C(=O)N4CCCC4)n(CCc4ccc(O)c(O)c4)c3C[C@H]2CN1C(=O)c1ccccc1 | -0.0926
16 | CC1=C[C@@]2(CO)C(=O)[C@]3(CO3)[C@@H]1[C@H]1[C@]2(C)C=C(CO)C(=O)[C@]12CO2 | -2.12
17 | O=C(NCC(F)(F)F)[C@@H]1c2ccccc2C(=O)N(Cc2ccc(OC(F)(F)F)cc2)[C@H]1c1ccc(CO)cc1 | -0.504
18 | COC(=O)Cn1c(C(=O)N(C)C)cc2c1C[C@H]1CN(C(=O)c3ccccc3)[C@@](Cc3ccc(F)cc3)(C(=O)OC)[C@@H]21 | 0.289
19 | COc1ccc([Si](C)(C)[C@H]2[C@H](CC(=O)N(CCO)Cc3ccccc3)O[C@@]3(C(=O)N(Cc4cccc(N5CCOC5=O)c4)c4ccccc43)[C@@H]2C)cc1 | 0.966
20 | COCCCNC(=O)[C@]1(CCS(=O)(=O)c2ccccc2)N=C(c2ccc(OCCCO)cc2)O[C@@H]1c1ccccc1CN=[N+]=[N-] | 0.36
21 | [N-]=[N+]=Nc1ccccc1C[C@]1(C(N)=O)N=C(c2ccc(OCCCO)cc2)O[C@H]1c1ccccc1N=[N+]=[N-] | -0.398
22 | C#CCN([C@@H](Cc1ccc(O)cc1)C(=O)OC)[C@@H](/C=C/C1CC1)[C@H](O)Cc1ccccc1 | -0.228
23 | CN(C)c1ccc(C(O)C2C=CC3C(=O)N(c4ccccc4)C(=O)C3N2Nc2ccc([N+](=O)[O-])cc2)cc1 (configuration not stated) | 0.835
24 | NCCCCCCNC(=O)[C@@H]1C[C@@H]2C(=O)N[C@@H](CCCCN)C(=O)N2[C@@H]1c1cccc(OCCO)c1 | 0.169
25 | CCOC(=O)C1=CC[C@@H](c2ccc(OCc3ccccc3)c(OC)c2)N(S(=O)(=O)c2ccc(C)cc2)[C@H]1c1ccc(SC)cc1 | -0.322
26 | COC(=O)[C@@]1(Cc2ccccc2)[C@H]2c3cc(C(=O)N(C)C)n(Cc4c(CO)[nH]cc(C)c4=O)c3C[C@H]2CN1C(=O)c1ccccc1 | 0.0442
27 | CN1C(=O)C2C=CC(C(O)COCc3ccccc3)N(N(c3ccccc3)c3ccccc3)C2C1=O (configuration not stated) | -0.0748
